GPR151 ag – human GPR151 activation; AID 1508602; activation, % at 11.2 µM; 1% of 650,000 active; PathHunter beta-arrestin GPR151 cells, luminescence; Q8TDV0; in the data active = activation above about 4.9%;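 also: 0% = median of compound wells and 100% = cells with positive control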
TEAD-YAP block – TEAD-YAP interaction inhibition | HEK-TIYL cells, TEAD-Gal4/YAP UAS-luciferase luminescence | inhibition, % at 9.12 µM | 1.4% of 640,000 active | AID 1259422; in the data active = inhibition above about 32%;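 also: 0% = median of test compound wells and 100% = reference inhibitor wells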
FBW7 act – human FBW7 E3 ligase activation, primary screen; AlphaScreen FBW7–phospho-cyclin E peptide binding, activator screen; normalized activity (activation), % at 26.1 µM; 0.13% of 650,000 active; in the data active = normalized activity above about 1.9%;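 also: purified mutant Fbw7 with reduced substrate affinity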
Target sequence (Q969H0 whole entry, looked up): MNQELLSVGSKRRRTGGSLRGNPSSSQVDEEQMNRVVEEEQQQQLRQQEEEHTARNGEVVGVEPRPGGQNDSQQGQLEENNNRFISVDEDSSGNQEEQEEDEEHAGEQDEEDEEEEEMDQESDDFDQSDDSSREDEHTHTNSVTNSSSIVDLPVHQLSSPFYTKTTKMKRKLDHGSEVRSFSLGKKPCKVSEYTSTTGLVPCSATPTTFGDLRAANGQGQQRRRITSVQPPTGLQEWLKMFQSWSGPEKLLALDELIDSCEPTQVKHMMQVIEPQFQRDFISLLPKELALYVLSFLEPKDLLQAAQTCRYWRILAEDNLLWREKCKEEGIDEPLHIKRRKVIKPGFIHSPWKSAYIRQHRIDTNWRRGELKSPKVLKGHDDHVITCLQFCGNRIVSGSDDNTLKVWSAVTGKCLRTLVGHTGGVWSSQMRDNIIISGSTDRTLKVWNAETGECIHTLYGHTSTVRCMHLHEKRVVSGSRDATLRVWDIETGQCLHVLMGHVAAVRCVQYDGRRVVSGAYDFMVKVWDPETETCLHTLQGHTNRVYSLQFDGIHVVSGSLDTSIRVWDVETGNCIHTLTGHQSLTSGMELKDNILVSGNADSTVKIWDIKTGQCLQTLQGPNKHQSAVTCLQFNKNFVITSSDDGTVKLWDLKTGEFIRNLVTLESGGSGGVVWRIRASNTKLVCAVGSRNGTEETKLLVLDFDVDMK
MITF inh – inhibitors of human MITF; O75030; AlphaScreen MITF homodimerization, bead proximity signal; inhibition, % at 2.6 µM; 0.91% of 650,000 active; AID 1259374; in the data active = inhibition above about 50%;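 also: 0% = vehicle wells with protein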
* marks the source's active call; other numbers are inactive results; . = not tested or not shown. Shown are actives, neighbours in structure and some others; about 3.5% of the full set was active somewhere.

SMILES	GPR151 ag	TEAD-YAP block	FBW7 act	MITF inh
CCS(=O)(=O)c1ncc(Cl)c(C(=O)Nc2cccc(Cl)c2)n1	-2	95*	0	6
O=C(O)CCN1C(=O)/C(=C\c2ccccn2)SC1=S	1	26	0	8
O=C(Cc1nncn1-c1ccccc1)c1ccc(O)cc1O	1	13	0	7
CCc1ccc(S(=O)(=O)Nc2cc3c(C(C)=O)c(C)oc3c3ccccc23)cc1	1	56*	1	7
O=C(Cc1ccccc1)Nc1ccccc1C(=O)NCc1ccccc1	-2	-12	0	-18
CCN1CCN(C(=O)c2cc(S(=O)(=O)N3CCCCC3)c[nH]2)CC1	-1	-6	0	-1
C=CCSC1=C(C#N)C(c2ccc(OCc3ccccc3)cc2)CC(=O)N1 (stereo not given)	0	33*	0	-10
C/C(=N\NC(=O)c1ccc(C(=O)N/N=C(\C)c2ccc(F)cc2)cc1)c1ccc(F)cc1	1	-3	0	7
O=C1C(Nc2ccc(O)cc2)=C/C(=N/S(=O)(=O)c2cccc([N+](=O)[O-])c2)c2ccccc21	-2	92*	-1	28
O=C1CCCC2=C1C(c1ccc(Cl)c(Cl)c1)Nc1ccc(C(=O)c3ccccc3)cc1N2 (stereo not given)	0	50*	0	4
COc1ccc(S(=O)(=O)Nc2ccc(OC)c(OC)c2)cc1Cl	2	38*	0	-2
O=C(OCC(=O)N1CCCCCC1)c1cc(O)c(O)c(O)c1	1	-2	0	91*
CCOCC(=O)Nc1ccc(-c2cn3c(C)csc3n2)cc1	0	51*	0	-6
C[C@@H]1C[C@@H]2O[C@H]2C=CC=CC(=O)Cc2c(Cl)c(O)cc(O)c2C(=O)O1	-1	52*	0	-10
O=C(Cn1c(=O)oc2cc(Cl)ccc21)NCCc1c[nH]c2ccccc12	-1	10	0	8
COc1cccc(NC(=O)Cn2c(C)cc(=O)c3cccc(OC)c32)c1	3	49*	1	6
COc1cccc(CSC2=C(C#N)C(c3ccccc3[N+](=O)[O-])C(C(C)=O)=C(C)N2)c1 (stereo not given)	-1	9	1	21
Cc1ccc2c(c1C)NC(C(=O)O)C1CC=CC21 (stereo not given)	-1	-15	-1	65*
Cc1nc2sc(C(c3ccc(Cl)c(Cl)c3)N3CCC(C(N)=O)CC3)c(O)n2n1 (stereo not given)	0	0	0	0
O=C(Nc1ccncc1)c1ccc2c(c1)S(=O)(=O)c1ccccc1C2=O	1	7	0	14
Cc1cccc(N2CCN(C(=O)CN3CCN(Cc4ccccc4Cl)C3=O)CC2C)c1 (stereo not given)	0	5	0	-7
CC(C)(C)C(=O)Nc1ccc2oc(-c3cncc(Br)c3)nc2c1	2	35*	0	7
Cc1ccnc(-c2ncn(-c3ccc(Nc4nccc(-c5cc(F)cc(N6CCOCC6)c5)n4)cc3)n2)c1	1	28	0	-8
Cc1cc2ncn(C(=O)c3c(-c4ccccc4)noc3C)c2cc1C	1	11	0	2
CCOc1ccc(Nc2nc(-c3cc(OC)c(OC)c(OC)c3)nc3ccccc23)cc1	0	40*	0	1
SMILES	GPR151 ag	TEAD-YAP block	FBW7 act	MITF inh
Cc1cccc(-c2noc(CCC(=O)N(C)C)n2)c1	-4	-42	0	-7
O=C(Nc1ccc(Oc2ccccc2)cc1)c1ccc(F)c(S(=O)(=O)N2CCN(c3cccc(Cl)c3)CC2)c1	2	41*	0	3
O=C(Cn1cncn1)N/N=C/c1cc(Br)ccc1O	-1	17	-1	57*
CCCOc1ccc(C2NC(=O)NC(C)=C2C(=O)OCc2ccc(OC)cc2)cc1 (stereo not given)	-1	58*	0	-2
Cc1ccc(NC(=O)c2sc3ncnc(N4CCN(c5ccccc5F)CC4)c3c2C)c(Br)c1	1	-5	2.0*	24
O=C1N/C(=N/N=C/c2ccc(O)cc2)SC1c1ccccc1 (stereo not given)	0	0	0	3
O=C(CCc1ccccc1)Nc1ncc(Cc2ccccc2)s1	-1	49*	0	8
COC(=O)c1ccccc1NC(=O)CSc1nc2ccccc2c(=O)n1CCCC(=O)NCc1ccco1	0	2	0	9
Clc1ccc(Nc2nc3nonc3nc2Nc2ccc(Br)cc2)cc1Cl	1	-2	0	-17
CC(C)C(OC(=O)c1ccco1)C(=O)NCc1ccccc1 (stereo not given)	1	59*	0	-5
CCn1c(-c2ccc(F)cc2)csc1=Nc1cc(OC)c(Cl)cc1OC	2	33*	-1	28
Cc1cc(C)nc(Nc2ccc(Nc3ccccc3)cc2)n1	-2	33*	0	7
COC(=O)c1ccc(-n2c(=O)c3ccccc3c3ccccc3c2=O)cc1	0	11	0	7
CCCN(CCC)CCCNC(=O)C(=O)Nc1ccc(C)cc1	0	3	0	5
CC(=O)c1ccc(N2CCN(C(=S)NCC3CCCO3)CC2)cc1 (stereo not given)	1	-2	0	6
CC1=CC(=O)C=C(C)C1=NOC(=O)c1ccc(Cl)cc1	0	8	0	73*
Cc1ccc(C)c(OCC(=O)Nc2ccccc2C(F)(F)F)c1C	-1	-6	0	-3
O=C1OC(c2ccc3c(c2)OCO3)=N/C1=C\c1ccccc1	1	-48	0	-2
O=C1CN(Cc2ccccc2)c2ccccc2N1	-2	96*	0	7
CCCc1cc(-c2oncc2-c2ccc3c(c2)OCCO3)c(O)cc1OC	0	51*	0	-4
CCOC(=O)C(C)Sc1nnc(NC(=O)CCCl)s1 (stereo not given)	1	0	3.4*	21
COc1cc(-c2cn[nH]c2)cc2c(=O)[nH]c(Cc3cccc(NC(=O)C(C)C)c3)nc12	0	-5	1	10
NC(=O)c1c(Nc2ccccc2Cl)sc(C(=O)c2ccccc2)c1N	-1	8	0	13
O=C(Cc1cnc2ncnn2c1)N1CCc2c([nH]c3ccccc23)C1c1ccccn1 (stereo not given)	-1	35*	0	10
CS(=O)(=O)Nc1ccc(-c2ccnc(Nc3cccc(S(N)(=O)=O)c3)n2)cc1	0	2	0	6
SMILES	GPR151 ag	TEAD-YAP block	FBW7 act	MITF inh
O=C(NCCn1ncc2c(N3CCN(c4ccccc4)CC3)ncnc21)c1ccccc1F	0	48*	0	-12
COc1ccc(N=Cc2cc(OC)c(OC)cc2[N+](=O)[O-])cc1	-1	12	0	22
COc1ccc(N2CCN(C(=O)c3ccc(CS(=O)c4ccc(C)cc4)o3)CC2)cc1 (stereo not given)	0	56*	0	-1
Cc1cccc(NC(=O)CC2(CC(=O)O)CCCC2)c1	-1	-8	0	0
O=c1c2ccccc2cnn1-c1nc2ccccc2[nH]1	-11	94*	0	9
CCCS(=O)(=O)N1CCN(Cc2ccc(OC)cc2OC)CC1	-1	-7	0	35

Bioassay records (PubChem)
